# About 83,000 compounds went through this panel and 20% of them were active in at least one assay; those are over-represented in the sample as a whole.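 For each line, cells grew in 96-well plates with the test compound present at a single concentration for 48 hours.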 Active and inactive are the calls of the source. How the source made its calls: active means growth percent below 10; inactive means the rest.
# Columns and labels:
# Assay in all cases: NCI-60 one-dose screen, 48 h (100 = growth as untreated, 0 = no growth, -100 = all killed)
# A549/ATCC NSCLC = details: 10 µM unless noted
# UACC-257 melanoma = details: 10 µM unless noted
# ACHN renal = details: 10 µM unless noted
# CAKI-1 renal = details: 10 µM unless noted
# A498 renal = details: 10 µM unless noted
# MOLT-4 leukemia = details: 10 µM
# OVCAR-5 ovarian = details: 10 µM unless noted
# OVCAR-4 ovarian = details: 10 µM unless noted
# IGROV1 ovarian = details: 10 µM
# COLO 205 colon = details: 10 µM
# MALME-3M melanoma = details: 10 µM unless noted
# MDA-MB-231 breast = details: 10 µM unless noted
# RXF 393 renal = details: 10 µM unless noted
# HT29 colon = details: 10 µM unless noted
# SK-MEL-5 melanoma = details: 10 µM unless noted
# LOX IMVI melanoma = details: 10 µM unless noted
# SK-MEL-2 melanoma = details: 10 µM unless noted
# UO-31 renal = details: 10 µM unless noted
# CCRF-CEM leukemia = details: 10 µM unless noted
# MDA-MB-435 melanoma = details: 10 µM unless noted
Structure (SMILES),growth (A549/ATCC NSCLC),growth (UACC-257 melanoma),growth (ACHN renal),growth (CAKI-1 renal),growth (A498 renal),growth (MOLT-4 leukemia),growth (OVCAR-5 ovarian),growth (OVCAR-4 ovarian),growth (IGROV1 ovarian),growth (COLO 205 colon),growth (MALME-3M melanoma),growth (MDA-MB-231 breast),growth (RXF 393 renal),growth (HT29 colon),growth (SK-MEL-5 melanoma),growth (LOX IMVI melanoma),growth (SK-MEL-2 melanoma),growth (UO-31 renal),growth (CCRF-CEM leukemia),growth (MDA-MB-435 melanoma)
CC[C@@]1(C2O[C@@H](C3O[C@@](O)(CC)[C@H](C)C[C@@H]3C)C[C@@H]2C)CC[C@H]([C@]2(C)CCC3(C[C@H](O)[C@@H](C)[C@@H]([C@H](C)[C@@H](OC)[C@H](C)C(=O)O)O3)O2)O1 (stereo partly drawn),17.6% (inactive),20.7% (inactive),32% (inactive),24.5% (inactive),42.7% (inactive),30.8% (inactive),43.9% (inactive),29.7% (inactive),36.9% (inactive),,,,,,,,,,,
Clc1ccc(SSC(Cl)(Cl)Cl)cc1,100% (inactive),112% (inactive),102% (inactive),119% (inactive),111% (inactive),99.7% (inactive),105% (inactive),108% (inactive),107% (inactive),114% (inactive),95.7% (inactive),116% (inactive),112% (inactive),101% (inactive),110% (inactive),103% (inactive),123% (inactive),99.9% (inactive),109% (inactive),105% (inactive)
CC1(C)N=C(N)N=C(N)N1c1ccc(CNC(=O)Nc2ccc(S(=O)(=O)F)c(Cl)c2)c(Cl)c1,10% (inactive),23% (inactive),52.9% (inactive),,61.3% (inactive),22.1% (inactive),26.4% (inactive),68.8% (inactive),30.6% (inactive),37.1% (inactive),54.5% (inactive),60.8% (inactive),50.6% (inactive),7.61% (active),24.1% (inactive),11.9% (inactive),49.7% (inactive),88.2% (inactive),17.5% (inactive),13.5% (inactive)
NC(=O)OCC(CO)(c1ccccc1)c1ccccc1,103% (inactive),105% (inactive),98.1% (inactive),91.8% (inactive),81.7% (inactive),98.7% (inactive),95.3% (inactive),99.7% (inactive),103% (inactive),105% (inactive),84.6% (inactive),114% (inactive),99.6% (inactive),97.9% (inactive),96.4% (inactive),98.7% (inactive),110% (inactive),80.1% (inactive),94.4% (inactive),101% (inactive)
O=C(O)C1(Br)CC12c1ccccc1-c1ccccc12 (stereo not drawn),98.4% (inactive),94.8% (inactive),99% (inactive),,,86% (inactive),104% (inactive),107% (inactive),99.7% (inactive),115% (inactive),100% (inactive),115% (inactive),99.5% (inactive),104% (inactive),98.4% (inactive),96.1% (inactive),110% (inactive),82.4% (inactive),97.4% (inactive),108% (inactive)
FC(F)=C(F)c1ccccc1,108% (inactive),116% (inactive),110% (inactive),109% (inactive),100% (inactive),92.6% (inactive),112% (inactive),111% (inactive),99% (inactive),104% (inactive),101% (inactive),115% (inactive),112% (inactive),104% (inactive),105% (inactive),88.6% (inactive),98.5% (inactive),83.7% (inactive),80.3% (inactive),104% (inactive)
C[C@]12CC[C@H](OC3OC(O)C(O)C(O)C3O)C=C1CCC1C2CC[C@]2(C)[C@@H](c3ccc(=O)oc3)CC[C@]12O (stereo partly drawn),102% (inactive),112% (inactive),,-62.6% (active),-23.3% (active),-39.3% (active),,-41.9% (active),-12.1% (active),-85.1% (active),-47.6% (active),-72.1% (active),-24.3% (active),-84.5% (active),-96.3% (active),-84.4% (active),-61.3% (active),-92.3% (active),-33.8% (active),-88.2% (active)
CC1(CF)NC(=O)NC1=O (stereo not drawn),113% (inactive),97.2% (inactive),,122% (inactive),105% (inactive),98.4% (inactive),,,,114% (inactive),,99.1% (inactive),121% (inactive),,114% (inactive),100% (inactive),121% (inactive),,95.7% (inactive),107% (inactive)
CC1(C)N=C(N)N=C(N)N1c1ccc(OCCCCNC(=O)Nc2cccc(S(=O)(=O)F)c2)c(Cl)c1,15.4% (inactive),45.4% (inactive),94.9% (inactive),96.6% (inactive),90.3% (inactive),37.6% (inactive),32.5% (inactive),97.1% (inactive),37.9% (inactive),50.4% (inactive),56.5% (inactive),59.6% (inactive),58.2% (inactive),14.4% (inactive),25.9% (inactive),13.7% (inactive),81.2% (inactive),90.1% (inactive),23.6% (inactive),20.1% (inactive)
Fc1ccc(C2=NN(c3ccccc3)C(c3sc(N(CCCl)CCCl)nc3Cl)C2)cc1 (stereo not drawn),86.3% (inactive),86.7% (inactive),79.4% (inactive),62.2% (inactive),92.4% (inactive),65.4% (inactive),91.5% (inactive),78.8% (inactive),82.7% (inactive),88.6% (inactive),102% (inactive),69% (inactive),102% (inactive),81.2% (inactive),83.2% (inactive),83.2% (inactive),84.5% (inactive),67.6% (inactive),83.1% (inactive),93.9% (inactive)
CC(C)(C)NCC(O)c1ccccc1Cl (stereo not drawn),11.5% (inactive),54.5% (inactive),53.7% (inactive),54.6% (inactive),-9.2% (active),31.6% (inactive),11% (inactive),60.3% (inactive),45.5% (inactive),5.34% (active),35.8% (inactive),12.8% (inactive),-19.8% (active),2.91% (active),,35.1% (inactive),-20.2% (active),48.1% (inactive),10.5% (inactive),-52.5% (active)
CC1(C)N=C(N)N=C(N)N1c1ccc(OCCCCOc2ccc(S(=O)(=O)F)cc2)c(Cl)c1,11.2% (inactive),,25.2% (inactive),44.5% (inactive),29.3% (inactive),26.7% (inactive),30.7% (inactive),57% (inactive),33.1% (inactive),20.4% (inactive),45.9% (inactive),38.3% (inactive),27.9% (inactive),8.74% (active),9.68% (active),14.7% (inactive),38.6% (inactive),67.7% (inactive),16% (inactive),16.8% (inactive)
NC(=O)C(Cl)Cl,,94.8% (inactive),104% (inactive),98.1% (inactive),106% (inactive),109% (inactive),101% (inactive),105% (inactive),102% (inactive),113% (inactive),96.6% (inactive),111% (inactive),,116% (inactive),,,,94.6% (inactive),-19.9% (active),103% (inactive)
n1nc(-c2nonc2-c2nn[nH]n2)n[nH]1,95.2% (inactive),100% (inactive),115% (inactive),98.8% (inactive),81.9% (inactive),110% (inactive),108% (inactive),102% (inactive),118% (inactive),117% (inactive),106% (inactive),105% (inactive),93.7% (inactive),107% (inactive),104% (inactive),103% (inactive),115% (inactive),92.5% (inactive),,97.7% (inactive)
CNc1ccc(C(=O)CC(O)CCC(C)C2OC(=O)CC(O)CC(=O)CC(O)CC(O)CC(O)CC(O)CC3(O)CC(O)C(C(=O)OC)C(CC(O[C@@H]4O[C@H](C)[C@@H](O)[C@H](N)[C@@H]4O)/C=C/C=C/C=C/C=C/C=C/C=C/C=C/C2C)O3)cc1 (stereo partly drawn),-65% (active),-79.7% (active),-79.5% (active),2.61% (active),-54.2% (active),-13.8% (active),-9.42% (active),-10.5% (active),3.21% (active),2.91% (active),-78.6% (active),-0.509% (active),-20% (active),-21.2% (active),2.72% (active),-8.67% (active),-8.57% (active),-58.6% (active),14.9% (inactive),-1.58% (active)
C#CC1(O)CCC2(C)C(CCC3C4CCC(=O)C4(C)CCC32)C1 (stereo not drawn),92% (inactive),93.9% (inactive),97.8% (inactive),,98.2% (inactive),97.3% (inactive),99.8% (inactive),95.8% (inactive),104% (inactive),106% (inactive),103% (inactive),101% (inactive),110% (inactive),86.9% (inactive),96.2% (inactive),96.6% (inactive),92% (inactive),86.8% (inactive),91.2% (inactive),101% (inactive)
CC[C@@H](C)/C=C(C)/C=C/C(=O)c1c(O)c(-c2ccc(O)cc2)cn(O)c1=O,3.85% (active),-29.8% (active),0.29% (active),-54.9% (active),39.3% (inactive),,,,5.54% (active),85.2% (inactive),-7% (active),,19.8% (inactive),,-75.6% (active),3.82% (active),59.7% (inactive),-8.98% (active),9.47% (active),24.1% (inactive)

# Reference: PubChem BioAssay (NCI)
